In the library only some 4.3% were active in any assay of this set; here they are far more common.
SMARCA2 act = activators of SMARCA2 function | MG213 cells, MMTV-luciferase reporter, dexamethasone, overnight | activation, % at 9.1 µM | 370,000 compounds, 1% hits; in the data active means activation above about 7.8%;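 further: 0% = vehicle wells and 100% = reference activator wells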
FGF22 binding = FGF22 (human) thermal shift binding. recombinant FGF22 thermal shift, SYPRO orange fluorescence; percent of sucrose octasulfate shift, DMSO zero. activity (Tm shift, normalised), % at 9.99 µM. 340,000 compounds, 1.5% hits. AID 651658;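 active means mean Tm shift, scaled 0 neutral to 100 positive control, at about 1.3% or above, every replicate too, limit read from the data; inconclusive means no clear call, values can overlap the other calls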
AF4-AF9 inh = inhibitors of human MLL-AF4/AF9 interaction; P42568; AlphaScreen, biotin-AF4 peptide binding to FLAG-AF9; inhibition, % at 10 µM; 350,000 compounds, 0.47% hits;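 active means every replicate reaching a set inhibition limit, whatever the replicate mean, cut at about 25% in these data; inconclusive means mean inhibition reaches that limit but some replicates miss it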;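 further: 0% = plate neutral control median and 100% = total signal loss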
Target sequence (P42568 whole entry, looked up): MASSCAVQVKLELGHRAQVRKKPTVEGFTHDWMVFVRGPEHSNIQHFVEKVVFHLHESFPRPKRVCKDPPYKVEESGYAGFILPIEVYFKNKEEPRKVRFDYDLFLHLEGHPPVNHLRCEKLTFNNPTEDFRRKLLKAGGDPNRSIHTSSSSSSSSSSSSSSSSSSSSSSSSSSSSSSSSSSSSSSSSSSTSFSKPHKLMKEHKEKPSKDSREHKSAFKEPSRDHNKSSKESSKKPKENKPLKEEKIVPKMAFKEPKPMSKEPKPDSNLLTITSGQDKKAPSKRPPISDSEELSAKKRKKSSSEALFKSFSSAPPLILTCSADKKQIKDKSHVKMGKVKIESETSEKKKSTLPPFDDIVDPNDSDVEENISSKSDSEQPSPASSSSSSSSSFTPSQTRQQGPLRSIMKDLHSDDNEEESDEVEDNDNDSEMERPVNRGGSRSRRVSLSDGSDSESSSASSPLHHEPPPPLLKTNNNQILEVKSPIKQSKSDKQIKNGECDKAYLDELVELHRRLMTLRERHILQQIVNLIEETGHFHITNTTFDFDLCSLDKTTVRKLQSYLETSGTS
Wnt act = activates Wnt/beta-catenin signaling in a reporter cell assay; activation, % at 9.35 µM; 300,000 compounds, 1.2% hits; AID 743398; activator, plate reader; in the data active means activation above about 30%, passing the limit was not always enough; inconclusive means no clear call, values can overlap the other calls;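 further: 0% = neutral control wells and 100% = positive control wells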
esBAF inh = SWI/SNF esBAF complex inhibition. reporter increase, % at 12.5 µM. AID 602393. 350,000 compounds, 2% hits. mouse ES cells, Bmi1-luciferase knock-in reporter, 24 h; 100% = twice the neutral-well signal; in the data active means activation above about 40%; inconclusive means no clear call, values can overlap the other calls;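 further: 0% = median of the plate's neutral control wells and 100% = double that signal; a rise in the Bmi1 reporter signal indicates esBAF inhibition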
MITF TRPM1 HTS = increases MITF-driven TRPM1 promoter luciferase signal. SK-MEL-5 TRPM1-promoter luciferase, 24 h; % of positive control, neutral wells = 0. activation, % at 12.5 µM. 300,000 compounds, 0.75% hits. AID 588334;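 active means mean activation of at least 80% with every replicate also reaching 80%; inconclusive means mean reaches 80% but some replicate falls short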;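 further: 0% = neutral control wells and 100% = parthenolide positive control wells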
The depositor's hits bear a star; ? = inconclusive; . = not tested or not shown.

SMILES	SMARCA2 act	FGF22 binding	AF4-AF9 inh	Wnt act	esBAF inh	MITF TRPM1 HTS
O=c1cc(-c2ccccc2)oc2cc(O)ccc12	4	0	-14	4	?	88*
COc1ccc(/C=C2\NC(=S)N(CC3CCCO3)C2=O)c(OC)c1 (stereo unspecified)	3	.	.	18	48*	52
O=C(Cc1ccccc1)Nc1ccc(NC(=O)c2ccccc2)nc1	4	0	-4	17	56*	75
OC[C@H]1[C@@H](c2ccc(-c3ccccc3F)cc2)[C@H]2CN(Cc3cncnc3)CCCCN21	.	0	1	.	-41	.
CCc1cnc(N2[C@H](C#N)[C@@H](c3ccccc3C3=CCCCC3)[C@@H]2CO)s1	.	0	4	.	.	.
Cc1csc(NC(=O)c2ccc(COc3cccc(Cl)c3)o2)n1	-1	.	.	.	.	.
Cn1c(=O)c2[nH]c(CCCCCc3nc4ccccc4[nH]3)nc2n(C)c1=O	3	.	0	-5	-6	.
COc1ccc(S(=O)(=O)Nc2ccc3c(c2)C(=O)N([C@@H](C)CO)C[C@H](C)[C@@H](CN(C)C(=O)Nc2ccccc2)OCCCC[C@@H](C)O3)cc1	.	0	.	.	-1	.
CCC(CC)C(=O)Nc1cccc(C(=O)Nc2ccc3c(c2)OCO3)c1	3	0	14	16	47*	74
C[C@@H]1CCCCO[C@H](CN(C)C(=O)Nc2cccc3ccccc23)[C@H](C)CN([C@H](C)CO)C(=O)c2cc(NS(=O)(=O)c3ccc(F)cc3)ccc2O1	.	.	1	.	3	.
CCCCCCn1c(CN2CCN(C(=O)c3ccco3)CC2)nc2c1c(=O)n(C)c(=O)n2C	2	0	-6	-4	4	.
CC(C)C#Cc1cnc2c(c1)C(=O)N([C@@H](C)CO)C[C@@H](C)[C@H](CN(C)C(=O)Nc1cc(F)ccc1F)O2	.	0	-1	.	8	.
O=C(N/N=C/c1cccs1)c1c[nH]c2ccccc12	4	.	.	31*	?	62
O=C(Nc1ccc(F)cc1F)c1cc2ccccc2oc1=O	8	0	-3	50*	20	.
COc1ccc(-c2cc(C(=O)NCc3cccnc3)no2)cc1	-1	.	.	.	25	17
O=C(c1scc2c1CCCC2)N1CCCCC1	-8	.	.	0	2	3
CCCc1cc(C(=O)NC2CCCCC2)no1	3	0	-7	33*	43*	66
Oc1c(Cl)cc(CN2CCOCC2)c2cccnc12	-2	0	35*	-23	-13	-55
CNc1cc(-c2ccc(OC)nc2)ncn1	1	0	1	20	50*	.
CC(=O)Cc1nsc(Nc2ccc(Cl)cc2)n1	5	43*	-1	4	.	60
COc1cccc(NC(=O)N[C@H]2CC[C@@H](CC(=O)Nc3ccc(-c4ccccc4)cc3)O[C@@H]2CO)c1	.	0	1	.	18	.
Cc1ccccc1-c1cnc2c(c1)C(=O)N([C@@H](C)CO)C[C@@H](C)[C@H](CN(C)C(=O)CC1CC1)O2	.	.	.	.	-1	.
C[C@H](CO)N1C[C@H](C)[C@H](CN(C)C(=O)Nc2ccc(C(F)(F)F)cc2)Oc2ccc(NC(=O)Nc3ccc(F)cc3)cc2CC1=O	.	1	.	.	-3	.
O=C(NCC1CCCO1)Nc1ccc(Cl)cc1 (stereo unspecified)	5	.	.	-1	45*	43
CCN(CC)S(=O)(=O)c1ccc2c(c1)nc(-c1ccccn1)n2C	5	0	0	17	60*	.
SMILES	SMARCA2 act	FGF22 binding	AF4-AF9 inh	Wnt act	esBAF inh	MITF TRPM1 HTS
CCn1cc(Br)c(C(=O)Nc2ccc(Cl)c(Cl)c2)n1	-4	.	.	.	65*	58
COc1ccc(NC(=O)N2CC(=O)N3[C@@H](CO)[C@@H](c4ccc(C5=CCCC5)cc4)[C@@H]3C2)cc1	.	.	3	.	.	.
CC(=NCCCn1ccnc1)C1=C(O)c2ccccc2C1=O	2	.	.	0	-1	14
CCCn1c(SCC(=O)Nc2cccc(C)n2)nc2c1c(=O)n(C)c(=O)n2C	-3	43*	-1	0	.	5
O=C(Nc1cccc(NC(=O)c2cccnc2)c1)c1cccnc1	.	.	.	.	3	-12
CN(Cc1cc(=O)n2ccsc2n1)c1ccccc1	-1	44*	1	-3	.	-9
COCCCNC(=O)COc1ccc(Cl)c(C)c1	-3	.	.	7	10	.
COc1ccc(-n2ncc3c(NCC(C)C)ncnc32)cc1	5	.	.	.	.	0
CO[C@H]1CN(C)C(=O)c2cc(NS(=O)(=O)CC(F)(F)F)ccc2OC[C@H](C)N(C(=O)NC(C)C)C[C@H]1C	.	0	-3	.	2	.
CCC(=O)N(C)C[C@H]1Oc2ncc(/C=C/c3ccccc3)cc2C(=O)N([C@@H](C)CO)C[C@@H]1C	.	0	3	.	-1	.
COc1ccc(S(=O)(=O)N2CCC3(CC2)CN(C(=O)CN(C)C)[C@@H](CO)c2c3c3ccc(OC)cc3n2C)cc1	.	0	35*	.	.	.
Cc1ccc(-c2cc(C(=O)N3CCN(c4ccc(O)cc4)CC3)c3ccccc3n2)cc1	1	0	11	-2	25	40
CC(=O)c1ccc(NC(=O)C2(c3ccccc3)CC2(Cl)Cl)cc1 (stereo unspecified)	3	0	33*	-2	36	.
O=C(NCc1cccs1)c1cc(-c2ccc(O)cc2)on1	1	0	-3	37*	?	58
O=C(/C=C/c1ccccc1)Nc1cccc(C(=O)NCCc2ccccc2)c1	1	0	-1	11	62*	?
COc1ccc2c3c([nH]c2c1)[C@H](CO)N(C(C)=O)CC31CN(Cc2ccccc2Cl)C1	.	.	26*	.	.	.
COc1ccc(NC(=O)Nc2cccc(NC(C)=O)c2)c(OC)c1	1	0	-1	5	.	7
O=C(Nc1ccc(-c2nc3ccccc3[nH]2)cc1)c1c(F)c(F)c(F)c(F)c1F	3	42	-2	-1	-4	1
C/C=C/c1ccc([C@@H]2[C@@H](CO)N(C(=O)CN3CCOCC3)[C@H]2C#N)cc1	.	0	-1	.	-7	.
C[C@H](CO)N1C[C@H](C)[C@H](CN(C)CC2CC2)Oc2ccc(NS(C)(=O)=O)cc2C1=O	.	0	-3	.	2	.
COc1cccc(NC(=O)N(C)C[C@@H]2OCc3ccccc3-c3c(n(C)c4ccccc34)C(=O)N([C@H](C)CO)C[C@H]2C)c1	.	0	4	.	4	.
O=C(NCC[C@H]1CC[C@H](NS(=O)(=O)c2ccc(Cl)cc2)[C@H](CO)O1)c1ccccc1F	.	0	0	.	-6	.
c1ccc(N2CCN(c3nc4cc5c(cc4s3)OCCO5)CC2)cc1	1	.	.	?	48*	.

Compound activity: PubChem BioAssay, several laboratories
